# V-ATPase pHluor = regulators of yeast V-ATPase proton transport; response, % at 10 µM; 0.37% of 350,000 active; S. cerevisiae, pHLuorin cytosolic pH fluorescence; AID 504577; in the data active = response mostly above about 7.3%, no sharp cut-off; inactive = mostly below about 5.4%; also: actives read high
# TIM10 inh = growth inhibitors of TIM10 yeast strain; S. cerevisiae TIM10 strain growth, BacTiter-Glo luminescence, 24 h; inhibition, % at 10 µM; 1.4% of 330,000 active; AID 463195;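 active = inhibition of 40% or more at the single tested concentration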;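 also: wild-type TIM10 isogenic control strain grown at permissive 25 °C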
# NALP1 inh = inhibitors of NALP1 inflammasome in yeast; S. cerevisiae NALP1/ASC/caspase-1 growth, X-gal OD620, 72 h; inhibition, % at 10 µM; 0.61% of 280,000 active; AID 2071; in the data active = inhibition mostly above about 24%, no sharp cut-off; inactive = mostly below about 32%
# tim10-1 inh = growth inhibitors of tim10-1 mutant yeast; S. cerevisiae tim10-1 ts strain growth, BacTiter-Glo, 24 h; inhibition, % at 20 µM; 2.2% of 330,000 active; AID 463190;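 active = inhibition of at least 40%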;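 also: mutant grown at 25 °C; 0% = DMSO wells with yeast and 100% = wells holding no yeast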
# NALP3 yeast inh = NALP3 inhibition in yeast; inhibition, % at 10 µM; 0.39% of 330,000 active; AID 2825; Yeast reconstituted NLRP3/ASC/caspase-1, beta-gal luminescence, 24 h;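 active = inhibition of 50% or more; inactive = inhibition below 50%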;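 also: plate controls were induced DMSO wells for no effect and uninduced yeast grown without galactose for full effect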
# tim23-1 inh = inhibits growth of tim23-1 mutant yeast. S. cerevisiae tim23-1 growth, BacTiter-Glo luminescence, 24 h. inhibition, % at 20 µM. 1.3% of 330,000 active. AID 463212;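 active = growth inhibition of the mutant yeast at or above 50%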;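 also: temperature-sensitive mutant grown at 25 °C; plate controls were DMSO-treated mutant yeast for no effect and medium wells lacking yeast for full effect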
# tim10 confirm = confirmation of TIM10 yeast growth inhibitors; S. cerevisiae tim10 strain growth, BacTiter-Glo luminescence, 24 h; AID 463215; 63% of 4,600 active; shares compounds with TIM10 inh; inhibition, % at 10 µM;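 active = inhibition of yeast growth at or above a set limit in either of two replicates at 10 µM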;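 also: this counterscreen used the strain with wild-type TIM10; 0% = yeast with DMSO and 100% = medium wells lacking yeast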
# * marks the source's active call; other numbers are inactive results; / = not tested or not shown. This is a sample that favours compounds with a hit; in the whole collection about 4.2% have one here.
SMILES,V-ATPase pHluor,TIM10 inh,NALP1 inh,tim10-1 inh,NALP3 yeast inh,tim23-1 inh,tim10 confirm
O=S(=O)(c1cnc(Cl)c(Br)c1)N1CCN(c2ncccn2)CC1,3,0,9,-20,18,-12,/
COCCCNC(CC(=O)Nc1cc(C)cc(C)c1)C(=O)O (stereo not drawn),1,-8,/,-8,2,1,/
N=c1oc2ccc3ccccc3c2cc1C(N)=S,-2,42*,14,20,17,42,39*
CCCCn1c(N)c(N(CCOC)C(=O)COC(=O)c2ccccc2NCCO)c(=O)[nH]c1=O,15,/,/,/,/,/,/
O=C1CC(N2CCC(c3nc4ccccc4o3)CC2)C(=O)N1c1ccc(Cl)c(C(F)(F)F)c1 (stereo not drawn),2,43*,-3,6,5,37,27
COc1ccc(-c2cn3cccnc3n2)cc1Br,0,46*,52,-1,42,38,55*
COc1ccccc1N1CCN(C(=O)c2oc3c(c2C)C(=O)CC(C)(C)C3)CC1,8,23,25,24,12,26,/
Cc1ccc(C)c2nc3sc(C(=O)N4CCCc5ccccc54)c(N)c3cc12,-1,46*,0,36,18,41,29
COc1ccc(C(=O)N/N=C/c2c[nH]c3ccccc23)cc1,0,5,-9,-27,17,11,/
CC(=O)Cc1nsc(NC(=O)c2cccc(F)c2)n1,-3,50*,0,27,-1,27,-4
Cc1cc(-c2n[nH]c(=S)n2-c2ccccc2C)cs1,-3,13,-1,23,12,14,/
COC(=O)c1c(NC(=O)c2nc3ccccc3s2)sc2c1CC(C)(C)NC2(C)C,-1,55*,12,30,15,40,36*
O=C(NC(=S)Nc1ccc2c(c1)OCCO2)c1cccc2ccccc12,2,44*,28,39,16,40,48*
Cc1ccn2c(NC(=O)c3ccccc3)c(-c3cccs3)nc2c1,-5,-21,6,6,11,-4,/
O=C(N/N=C/c1ccccn1)c1ccc(N/N=C/c2ccccn2)cc1,-15,62*,-11,28,13,18,34*
O=C(CSc1nnc(-c2cccs2)n1CC1CCCO1)c1cc2ccccc2o1 (stereo not drawn),0,41*,-8,31,3,19,-26
COc1ccc(OCC(O)Cn2cnc(-c3ccc(Br)cc3)c2)cc1 (stereo not drawn),1,52*,1,7,37,7,-23
Cc1ccccc1NC(=S)N/N=C/C(C)c1ccccc1 (stereo not drawn),2,41*,-12,23,14,25,27
Cc1ccc2c(c1)CCCN2C(=O)c1ccoc1C,-5,-8,1,28,-16,18,/
COc1cc(/C=C(\C#N)C(=O)NC2CCCCC2)ccc1OCc1ccc(C(=O)O)cc1,0,22,2,35,12,30,/
CNC(=O)C[C@@H]1C(=O)N(c2ccc(Br)cc2)CC1(C)C,-1,/,/,/,/,/,/
Cc1ccc(S(=O)(=O)n2nc(OC(=O)c3ccccc3F)cc2N)cc1,-1,46*,3,14,-5,43,48*
COc1ccc(-c2nc(C(=O)NCCCN3CCOCC3)cc3c2[nH]c2ccccc23)cc1OC,0,-3,25,17,12,3,/
CSc1nc(-c2ccccc2)nn1C(=O)c1ccc(Cl)cc1,-2,49*,11,30,11,37,-24
OC(CN1C2=NCCCN2c2ccccc21)c1ccc2c(c1)OCO2 (stereo not drawn),1,-8,-2,-1,7,4,/
SMILES,V-ATPase pHluor,TIM10 inh,NALP1 inh,tim10-1 inh,NALP3 yeast inh,tim23-1 inh,tim10 confirm
O=C1c2ccccc2S(=O)(=O)c2cc(N3CCC(C(=O)N4CCCCC4)CC3)ccc21,/,9,/,5,12,16,/
CN1CCN(c2nc(-c3ccc(Cl)cc3)nc3ccccc23)CC1,1,41*,11,17,33,46,22
O=C(COc1ccc(-c2nnc(N3CCCCC3)c3ccccc23)cc1)N1CCCCC1,0,42*,-62,37,-9,41,31
Cc1nc2ccc(NS(=O)(=O)c3c(C)c(C)cc(C)c3C)cc2s1,0,3,11,12,21,5,/
O=C(Nc1ccc2c(c1)CCC2)c1cc2ccccc2o1,4,56*,-1,20,39,44,-18
O=C(Nc1ccc(F)cc1)Nc1ccccc1C(=O)NCCN1CCNC1=O,-1,-3,20,-2,7,-6,/
O=C(NC(=O)c1ccccc1)OCCN1C(=O)c2ccccc2C1=O,1,18,7,19,2,15,/
CC(C)c1ccc(N(CC(=O)NC2CCCCC2)C(=O)CCC(=O)Nc2ccccn2)cc1,-1,13,9,-22,20,-3,/
O=C(N/N=C/c1ccc([N+](=O)[O-])o1)c1cc(-c2ccncc2)nc2ccccc12,6,1,5,21,7,8,/
Fc1ccc(NC(=S)NN=C2CCCCCC2)cc1,-7,45*,6,34,35,31,21
c1ccc(Cc2nc3ccccc3n2Cc2ccccc2)cc1,5,44*,38,29,24,14,32*
O=C(c1cc(COc2cccc(C(F)(F)F)c2)on1)N1CCC(Oc2cccnc2)CC1,-4,43*,-26,38,14,39,43*
O=C(Nc1ccccc1)N1CCCC(c2nc(-c3ccc(F)cc3)no2)C1 (stereo not drawn),-1,9,10,21,27,21,/
O=C(Nc1ccc(C2CC2(Cl)Cl)cc1)c1ccccc1Br (stereo not drawn),0,41*,22,32,16,42,19
Cc1ccccc1OCCC(=O)Nc1ccc2c(C)cc(=O)oc2c1,0,-9,3,-8,6,-3,/
Cc1nn(C)c(C(=O)Sc2ccccc2)c1[N+](=O)[O-],1,22,/,5,7,34,/
CCOC(=O)CCCNC(=O)CN1C(=O)NC(c2ccccc2)(c2ccccc2)C1=O,4,-13,6,2,9,16,/
COc1ccccc1-c1coc2cc(O)cc(O)c2c1=O,2,42*,22,32,39,41,23
COC(=O)c1cc(S(=O)(=O)N2CCN(c3ccc(OC)cc3)CC2)cn1C,2,2,-11,4,11,10,/
O=C(O)c1cccc2c1C(=O)c1cc([N+](=O)[O-])ccc1-2,-1,/,/,/,/,/,/
CSc1cccc(NC(=O)/C=C/c2ccccc2)c1,-5,40,12,30,45,44,16
CCNC(=S)N/N=C/c1cc(C)n(-c2ccc(Cl)cc2)c1C,2,50*,-17,33,5,29,16
CC(C)OCCCNC(=O)C1CCN(S(=O)(=O)c2ccc3nc4c(c(C(=O)O)c3c2)CCCCC4)CC1,1,-6,10,-11,7,-2,/

# Source: PubChem BioAssay
